This is a sample that favours compounds with a hit; in the whole collection about 12% have one here.
SARS PLP yeast: inhibitors of SARS-CoV papain-like protease in yeast | S. cerevisiae expressing SARS-CoV PLpro, growth rescue | Potency, µM (doses to about 32.9 µM), usual class: activators | 330,000 compounds, 0.19% hits | AID 485353; also: nearly all actives have a fitted effect of over 55% in size
CHX counter: counter-screen for Shiga toxin inhibitors: cycloheximide protein synthesis inhibition. cell reporter, cycloheximide protein synthesis inhibition counterscreen. max response, %. 300,000 compounds, 12% hits. AID 2314; in the data active = max response mostly above about 13%, no sharp cut-off; inactive = mostly below about 14%; also: read at 38.3 µM for the half of the compounds with a filed dose
NS1 inh: inhibitors of influenza NS1 protein function. Potency, µM (doses to about 46.1 µM). 270,000 compounds, 0.4% hits; also: actives are rising curves; nearly all actives have a fitted effect of over 50% in size
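In this qHTS, NS1 from influenza A is expressed in budding yeast, where it slows growth. Cells are switched from glucose to 2% galactose medium (pH 6.0, -URA), treated with compound, and growth recovery is read at OD600.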
Shiga inhibitor: inhibitors of Shiga toxin in Vero cells; Vero cells, Shiga toxin protein synthesis inhibition reporter; inhibition, % at 38.7 µM; 290,000 compounds, 9.2% hits; in the data active = inhibition mostly above about 28%, no sharp cut-off; inactive = mostly below about 43%
Of the large screens only hits and unclear results are named; the others gave an inactive call. Unless noted, calls follow the shape of the full dose curve.

Cc1nn(C(C)c2nc(-c3ccccc3)no2)c(C)c1[N+](=O)[O-] (centres undefined)	none
C=CCSc1nc(C)c(Cc2cccc3ccccc23)c(=O)[nH]1	NS1 inh inconclusive
CCCc1cc(-c2ccc3c(c2)COc2c4ccccc4nn2-3)on1	none (no result: CHX counter, NS1 inh, Shiga inhibitor)
Cc1cc(NC(=O)Nc2ccc(F)c(Cl)c2)no1	CHX counter 28.4, Shiga inhibitor 28.8
CCCCOc1ccc(C(=O)N2CCN(c3ccc(N4CCOCC4)nn3)CC2)cc1	none (no result: CHX counter, NS1 inh, Shiga inhibitor)
Cc1ccc(C(c2nnnn2CC2CCCO2)N2CCN(Cc3ccccc3)CC2)cc1 (centres undefined)	none
O=C(O)c1ccc(-c2nc(-c3cccc(C(F)(F)F)c3)cs2)cc1	none (no result: NS1 inh)
COc1ccc(/C=C2\SC(=NCc3ccccc3)NC2=O)cc1	none
Nc1ccc2oc(-c3cc(Br)ccc3Cl)nc2c1	none
Cc1nc2ccccc2c(=O)n1/N=C/c1ccc(O)cc1	SARS PLP yeast inconclusive
C=CCn1c(C)cc(C(=O)COc2ncnc3sccc23)c1C	CHX counter 39.8
N#Cc1c(-c2ccc3c(c2)OCO3)csc1N	CHX counter 27.8, Shiga inhibitor 82.6
CN(C)C(=O)c1sccc1Oc1ccc(F)cc1[N+](=O)[O-]	none (no result: NS1 inh)
Cc1cc(N2CCN(C)CC2)nc2ccc(NC(=O)c3ccc4c(c3)OCO4)cc12	CHX counter 20
O=C(/C=C/c1ccccc1)Nc1ccc(Cl)cn1	CHX counter 33.0, Shiga inhibitor 111.6
COc1cc(/C=N/N=C(\N)c2nonc2N)ccc1O	CHX counter 24, Shiga inhibitor 61 (no result: NS1 inh)
COc1ccc(NC(=O)c2cc(CC(C)C)on2)cc1OC	CHX counter 42.1, Shiga inhibitor active
CCc1ccc(NC(=O)c2cc(CC(C)C)on2)cc1	CHX counter 32.9, NS1 inh inconclusive, Shiga inhibitor 38.9
Cc1cc(CN2CCCCC2C(=O)Nc2ccc(Oc3cccnc3)cc2)oc1C (centres undefined)	CHX counter 21.5, Shiga inhibitor 42.5 (no result: SARS PLP yeast)
CCOC(=O)c1sc(N(Cc2ccccc2)C(=O)COC(=O)c2ccccc2O)nc1C	CHX counter 19, Shiga inhibitor 32
CCn1c(Cn2nnc(-c3ccccc3)n2)nnc1SCC(=O)Nc1ccc(C(C)=O)cc1	CHX counter 44, Shiga inhibitor 57
Cc1csc(NC(=O)Cc2c[nH]c3ccccc23)n1	Shiga inhibitor 72.0
COc1cccc(C2C=C(Nc3ccccc3)C(=O)N2c2ccccc2)c1 (centres undefined)	CHX counter 27.1, NS1 inh inconclusive, Shiga inhibitor 18.9
COc1ccc(CNS(=O)(=O)c2ccc(-c3ccc(=O)[nH]n3)o2)cc1	none
COc1ccc(NC(=O)Nc2cccs2)cc1Cl	CHX counter 39, Shiga inhibitor active (no result: NS1 inh)
O=C(CN1N=C(c2ccccc2)CCC1=O)NCCCN1CCc2ccccc2C1	none
CCC(C(=O)Nc1ccc2c(c1)OCCO2)n1c(=O)[nH]c2ccccc2c1=O (centres undefined)	CHX counter 73, Shiga inhibitor 88
Cc1ccc2nc(SC(C)C(=O)N3CCOCC3)[nH]c2c1 (centres undefined)	CHX counter 44, Shiga inhibitor 79 (no result: NS1 inh)
O=C(COc1ccc(F)cc1)N1CCCCCCC1	none
Cc1onc(-c2ccccc2)c1CNC(=O)Nc1ccc(C(F)(F)F)cc1	none
O=C(COn1nnc2ccccc21)N1CCN(Cc2ccccc2)CC1	CHX counter 50.0, Shiga inhibitor 96.1 (no result: NS1 inh)
CCOc1ccc(C(=O)NC(C)C2COc3ccccc3O2)cc1 (centres undefined)	CHX counter 11
CCCCOc1ccc(-c2nnn(CC(=O)NCCc3c[nH]c4ccccc34)n2)cc1	CHX counter 15
CCOc1ccc(N=Cc2c(O)c3ccccc3oc2=O)cc1	CHX counter 26, Shiga inhibitor 78
C(=N\N1CCN(c2ccccn2)CC1)/c1cccc2ccccc12	CHX counter 17, Shiga inhibitor 43
COc1cccc(CCc2nnc(CCC(=O)NCCC3CCCCO3)o2)c1 (centres undefined)	CHX counter 18.4
CCOC(=O)CC1C(=O)NCCN1Cc1cccs1 (centres undefined)	none
CCOC(=O)[C@H]1[C@H]2COc3ccc(C)cc3[C@@H]2N2C(=O)c3ccccc3NC(=O)[C@@]12C	none (no result: CHX counter, NS1 inh, Shiga inhibitor)
O=C(COC(=O)c1cc2ccccc2o1)c1ccccc1	CHX counter 39, Shiga inhibitor 117
CCOc1ccccc1OCC(=O)NNC(=O)Cn1cnc2c1c(=O)n(C)c(=O)n2C	none (no result: NS1 inh)
CCCCN(C)C(=O)CCC(=O)Nc1ccc2nc(N3CCOCC3)cc(C)c2c1	CHX counter 29.3
Cc1cc(NC(=O)CCc2ccccc2)c([N+](=O)[O-])cc1C	CHX counter 35.8
O=C(CSc1ncccc1-c1nc2ccccc2[nH]1)Nc1ccc2c(c1)OCCO2	CHX counter 68, Shiga inhibitor 92
CCOC(=O)N1CCN(CC(O)COc2ccc(C)c(C)c2)CC1 (centres undefined)	none
COc1ccc(OCC(=O)NCCC2=CCCCC2)c([N+](=O)[O-])c1	none (no result: NS1 inh)
CSc1nnc(-c2ccccc2)o1	none
Cc1[nH]c(C)c(C(=O)/C=C/c2ccc([N+](=O)[O-])cc2)c1C	CHX counter 60, Shiga inhibitor 129
CS(=O)(=O)c1ccc2nc(NC(=O)c3ccccc3Cl)sc2c1	CHX counter 15.4, Shiga inhibitor 59.2
CC(=O)Nc1nccc(-c2cc(-c3ccccc3)no2)n1	CHX counter 30, Shiga inhibitor 53
COc1cc(OC)c(C2CC(=O)N3CN(c4ccccc4C)CSC3=C2C#N)cc1OC (centres undefined)	NS1 inh 3.98µM
CCSc1nnc(-c2cccs2)o1	CHX counter 28
Nc1nc(-c2c[nH]c3ccccc23)cs1	none
COc1cccc(/C=C2\NC(=O)NC2=O)c1O	Shiga inhibitor 40.6
CCOc1cc(N2CCOCC2)c(OCC)cc1NC(=O)CN1C(=O)NC2(CCCCC2C)C1=O (centres undefined)	none (no result: CHX counter, NS1 inh, Shiga inhibitor)
COc1ccc(/C=N/NC(N)=S)cc1	CHX counter 13
Nn1c(SCC(=O)Nc2ccc(F)cc2F)nnc1-c1cccnc1	CHX counter 25.4
Cc1cc(Br)c(OCC(=O)NN)c2c1CCC2	none
CCCc1c(C(=O)N/N=C/C(C)=C/c2ccccc2)nnn1-c1nonc1N	none
COc1ccc(/C=C(/NC(=O)c2ccc(OC)c(OC)c2)C(=O)NCCCn2ccnc2)cc1	none
CN(C(=O)COC(=O)CNC(=O)c1ccccc1F)C1CCCCC1	none (no result: CHX counter, NS1 inh, Shiga inhibitor)
COc1ccc(S(=O)(=O)N(CCCN2CCOCC2)Cc2cccc3ccccc23)cc1	none
COc1ccc2nc(NC(=O)c3ccccc3F)sc2c1	CHX counter 27, Shiga inhibitor 56
CCNC(=O)C1CC(=O)OC12CCCCC2 (centres undefined)	none
CC(NC(=O)c1sc2ccccc2c1Cl)C1CCCO1 (centres undefined)	CHX counter 36
O=C(NCCOc1ccccc1)c1cc2ccccc2o1	CHX counter 45, Shiga inhibitor 117 (no result: SARS PLP yeast)
COC(=O)N1N=C(c2ccc(Br)cc2)CC1(O)C(F)(F)F (centres undefined)	CHX counter 47, Shiga inhibitor 40
COc1ccc2oc(C(=O)OCC(=O)Nc3ccc(N4CCOCC4)cc3)c(C)c2c1	none (no result: CHX counter, NS1 inh, Shiga inhibitor)
C/C(=N\NC(=O)c1ccoc1C)c1cccc2ccccc12	CHX counter 62, Shiga inhibitor 80
CCc1nnc(NC(=O)CSc2nnc(-c3ccc(S(=O)(=O)N4CCCC4)cc3)n2CC)s1	CHX counter 23.6
CCCc1cnc(N2CCN(S(=O)(=O)c3cccs3)CC2)nc1	none
CC(C)CC(=O)NC(=S)NCCc1ccccc1	CHX counter 26, Shiga inhibitor 57
O=C(Nc1ccc2nn(-c3ccccc3)nc2c1)c1cccnc1	CHX counter 22.1
CSCC[C@H](NC(=O)[C@@H]1Cc2ccccc2CN1)C(=O)NC1CCCCC1	none
COc1ccc(C(=O)/C=C/Nc2cccc(C)n2)cc1OC	CHX counter 65, Shiga inhibitor active
CNC(=O)COC(=O)/C=C/c1nc2ccccc2s1	none (no result: NS1 inh)
CC(=O)Nc1ccc(S(=O)(=O)NCCC(=O)N2CCN(C(c3ccccc3)c3ccccc3)CC2)cc1	none (no result: CHX counter, NS1 inh, Shiga inhibitor)
COCCNC(=O)NC(=O)COC(=O)c1cc([N+](=O)[O-])ccc1Sc1nc(C)cs1	none

Screens as filed in PubChem BioAssay.
